HT1080 IDH1KD tx: HT-1080 IDH1 knockdown cell toxicity (counter line); actives 2% (n = 360,000); Potency, µM (top dose mostly 46.1 µM), most hits filed as cytotoxic; HT-1080 IDH1 knockdown viability, ATP luminescence, 48 h
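After a 2 h attachment period, IDH1KD HT-1080 cells took pin-transferred compound for 48 h at 37 °C; ATP-based luminescence after 10 min room-temperature reagent incubation reported viability.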
HT1080NT lethal: kills 2HG-producing HT-1080-NT fibrosarcoma cells; HT-1080-NT fibrosarcoma viability, CellTiter-Glo ATP luminescence, 48 h; Potency, µM (doses to about 46.1 µM), actives largely listed as cytotoxic; actives 1.6% (n = 360,000); AID 686970;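 further: NT is the 2HG producing partner of a matched IDH1 knockdown line; nearly all actives have a fitted effect of over 55% in size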
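Compounds were tested in concentration-response format on HT-1080-NT cells for 48 hours at 37 degrees C. Cell viability came from CellTiter-Glo luminescence; curves were classified by r2, response magnitude and activity.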
TDP1 cell CPT: DT40-hTDP1 cell growth loss with CPT; chicken DT40 Tdp1-/-;hTDP1 cells + 20 nM CPT, ATP luminescence, 48 h; Potency, µM (titrated, usually from 46.2 µM), actives largely listed as inhibitors; actives 12% (n = 420,000); AID 686979; further: nearly all actives have a fitted effect of over 55% in size
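Chicken DT40 Tdp1-/- cells stably complemented with human TDP1 were seeded at 400 cells/well in medium containing 20 nM camptothecin, exposed to pin-transferred compounds, and grown at 37 °C for at least 48 hr. Viability was read as ATP luminescence.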
TDP1 cell noCPT: qHTS for Inhibitors of human tyrosyl-DNA phosphodiesterase 1 (TDP1): qHTS in cells in absence of CPT; DT40 Tdp1-/- hTDP1 cells, no CPT, ATP luminescence, 48 h; Potency, µM (highest dose often 46.2 µM), most hits filed as inhibitors; AID 686978, 2013; actives 15% (n = 420,000); further: nearly all actives have a fitted effect of over 55% in size
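Camptothecin absent (DMSO only). Human TDP1-complemented DT40 knockout cells, 400 cells/well, 37 °C for minimum 48 hr; ATP measured via CellTiter-Glo, 30 min dark incubation, luminescence.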
IL1B secr inh: inflammasome signaling inhibition, IL-1 beta readout; activity change, % at 57.5 µM; actives 4.7% (n = 360,000); THP-1 LPS/ATP IL-1B secretion, AlphaLISA, 16 h; active compounds read low; in the data active means activity change below about -50%; inconclusive means mostly about -30% to -49%
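Secreted IL-1B measured by AlphaLISA bead assay after 16 h compound exposure of THP-1 cells; compounds (final up to 57.5 uM) added 1 h before LPS (250 ng/mL) and ATP (1.25 mM) stimulation; lower signal means less secretion.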
Large screens that a line does not name were inactive. In the library only some 19% were active in any assay of this set; here they are far more common. Unless noted, the call rests on the fitted dose curve; in most records, active means well fitted curve in the direction sought with a large enough effect; inconclusive means small, poorly fitted or top-dose-only effect, or another doubt; inactive means no such curve, though single readings can be large; an effect the other way counts as inactive or inconclusive.

Cc1ccc(C(=O)N(C)CCOc2ccccc2)cc1S(=O)(=O)N1CCOCC1	TDP1 cell CPT inconclusive, TDP1 cell noCPT inconclusive
CN(Cc1ccccc1)S(=O)(=O)c1ccc(Cl)c(C(=O)NCc2ccc3c(c2)OCO3)c1	TDP1 cell CPT inconclusive, TDP1 cell noCPT inconclusive
COc1ccc(N=C2NN=C(c3c(C)[nH]c4ccccc34)CS2)cc1	HT1080 IDH1KD tx inconclusive, HT1080NT lethal inconclusive, TDP1 cell CPT inconclusive, TDP1 cell noCPT 23µM, IL1B secr inh inconclusive
COc1ccc(O)c(CN2CCOc3c(cc(-c4cccc(OC)n4)cc3OC)C2)c1	TDP1 cell noCPT inconclusive (no result: HT1080 IDH1KD tx, HT1080NT lethal, IL1B secr inh)
OC(COc1ccc(CNCCc2ccc(C(F)(F)F)cc2)cc1)CN1CCCCC1 (centres undefined)	HT1080 IDH1KD tx 23.1µM, HT1080NT lethal 23.1µM, TDP1 cell CPT 4.61µM, TDP1 cell noCPT 5.8µM
O=C(Cc1ccccc1)Nc1sc2c(c1C(=O)Nc1ccccc1Cl)CCCC2	none (no result: HT1080 IDH1KD tx, HT1080NT lethal, IL1B secr inh)
OCc1ccccc1-c1cnc2sc(NCc3ccc(F)cc3)nn12	TDP1 cell CPT inconclusive, TDP1 cell noCPT inconclusive
NS(=O)(=O)c1ccc(NC(=O)COC(=O)c2ncc(Cl)c(Cl)c2Cl)cc1	IL1B secr inh -62
O=C(c1cc(-c2ccncc2)nc2ccccc12)N1CCN(Cc2ccccc2)CC1	TDP1 cell CPT 21µM, TDP1 cell noCPT 21µM, IL1B secr inh -60
CC(C)Nc1nc(NCCOc2ccccc2Cl)c2sc(-c3ccccc3)cc2n1	HT1080 IDH1KD tx inconclusive, HT1080NT lethal inconclusive, TDP1 cell CPT 6.5µM, TDP1 cell noCPT 6.5µM, IL1B secr inh -103
CC(=O)N1CCCc2cc(S(=O)(=O)N3CCCC(C(=O)Nc4ccc(F)cc4F)C3)ccc21 (centres undefined)	TDP1 cell CPT inconclusive, TDP1 cell noCPT 21µM (no result: HT1080 IDH1KD tx, HT1080NT lethal, IL1B secr inh)
O=C(N/N=C/c1c(O)ccc2ccccc12)C(=O)N1CCCC1	HT1080 IDH1KD tx inconclusive, HT1080NT lethal inconclusive, TDP1 cell CPT inconclusive, TDP1 cell noCPT inconclusive
CC(=O)c1cccc(NC(=O)CSc2nnc(-c3ccncc3)o2)c1	none
COc1ccc2c(c1OC)C(=O)N1N=C(c3ccc(Cl)cc3)CC21 (centres undefined)	TDP1 cell noCPT inconclusive, IL1B secr inh -81.9
CCC1CN(C(=O)N2CCC(C(=O)NCCCc3ccccc3)CC2)c2cc(C)ccc2O1 (centres undefined)	TDP1 cell CPT inconclusive, TDP1 cell noCPT 13µM (no result: HT1080 IDH1KD tx, HT1080NT lethal, IL1B secr inh)
O=C1c2ccccc2NC(c2cccc(O)c2)N1O (centres undefined)	none
O=C(NC1CCCCC1)C(c1cccs1)N(CCCN1CCOCC1)C(=O)c1ccc(-c2ccccc2)[nH]1 (centres undefined)	HT1080 IDH1KD tx inconclusive, HT1080NT lethal inconclusive, TDP1 cell CPT inconclusive, TDP1 cell noCPT 15µM
CCOC(=O)N1CCN(C(=O)c2cccc(OC)c2O)CC1	none
COc1ccc(CCNC(=O)COc2ccc(S(=O)(=O)NC3CCCCC3)cc2Cl)cc1OC	TDP1 cell CPT 23.1µM, TDP1 cell noCPT 16.4µM
CCOC(=O)c1ccc(NC(=O)C2CC2)cc1	TDP1 cell CPT 8.2µM, TDP1 cell noCPT 6.51µM
Nc1nc(SCC(=O)NC2CCCC2)[nH]c(=O)c1NC(=O)c1cccs1	none
Cc1ccc(S(=O)(=O)n2cnc3ccccc32)cc1[N+](=O)[O-]	IL1B secr inh inconclusive
CC(NC(=O)c1cc(F)ccc1F)c1nnc2n1CCN(Cc1ccco1)CC2 (centres undefined)	none (no result: HT1080 IDH1KD tx, HT1080NT lethal, IL1B secr inh)
CCOC(=O)c1c(NC(=O)CSc2cn(CCNC(=O)c3ccccc3F)c3ccccc23)sc2c1CCCC2	TDP1 cell CPT 16µM, TDP1 cell noCPT 16µM (no result: HT1080 IDH1KD tx, HT1080NT lethal, IL1B secr inh)
CCc1nnc(NS(=O)(=O)c2ccc(N=CC3=C(O)CC(C)(C)CC3=O)cc2)s1	none
O=C(NCc1ccccc1)C1c2ccccc2OCC(=O)N1Cc1ccc2c(c1)OCO2 (centres undefined)	HT1080 IDH1KD tx inconclusive, TDP1 cell CPT inconclusive, TDP1 cell noCPT inconclusive
O=C(CCl)Nc1cc2[nH]c(=O)[nH]c2cc1Br	HT1080 IDH1KD tx 6.5µM, HT1080NT lethal 10µM, TDP1 cell CPT 2.1µM, TDP1 cell noCPT 1.8µM, IL1B secr inh -101
C[C@@]12CC[C@H]3OC(=O)C=C3C1CC[C@@]13CC(CCC12)[C@](CO)(O[C@H]1O[C@H](CO)[C@@H](O)[C@H](O)[C@H]1O)C3 (some centres undefined)	none
CCNC(=O)C1(C)CCN(C(=O)c2ccc(C)c(F)c2)C1 (centres undefined)	none
CC[C@@H]1C/C=C\Cc2ccccc2[C@H](C(=O)C[C@@H](O)CC(C)=O)OC1=O	TDP1 cell CPT 13µM, TDP1 cell noCPT inconclusive
O=C(O)C1C2CCC(C2)C1C(=O)N1CCCC1 (centres undefined)	none
CN1CCN(C(=O)C2CCCCC2)CC1	none (no result: HT1080 IDH1KD tx, HT1080NT lethal, IL1B secr inh)

Screens from PubChem.
